Test results reported in the supplement of paper PMC8975748.
Structures can show the parent of a compound that is named as a salt.

These molecules were tested on Saccharomyces cerevisiae BY4741 SeMeCo community (assay: z-score of subpopulation abundance vs DMSO median, subpopulation auxotrophic for LM; higher = larger share of this subpopulation than in DMSO controls). Details: 10 µM; 24 h; SM minimal medium; subpopulation (auxotrophy): LM.
Experimental: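 Fluorescent four-plasmid SeMeCo (self-establishing metabolically cooperating S. cerevisiae BY4741 community; plasmids pH-mRuby2, pL-mWasabi, pU-eCFP, pM-TagRFP657) was grown 24 h in minimal SM medium with each Selleck FDA-approved drug at 10 µM in 384-well plates. Cells were fixed and imaged by high-content confocal microscopy. For each auxotrophic subpopulation (and the prototroph), a z-score gives the deviation from the DMSO vehicle-control population median.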

SMILES	z-score of subpopulation abundance
CCOC(=O)Nc1ccc(NCc2ccc(F)cc2)cc1N [Retigabine 2HCl]	0.17
CC[C@H]1[C@@H]2C[C@H]3[C@@H]4N(C)c5ccccc5[C@]45C[C@@H]([C@@H]2[C@H]5O)N3[C@@H]1O [Ajmaline]	-0.31
CCN(CC)CCOC(=O)C(O)(c1ccccc1)c1ccccc1 [Benactyzine hydrochloride]	0.4
CC[C@@]1(O)C(=O)OCc2c1cc1n(c2=O)Cc2cc3ccccc3nc2-1 [Camptothecin]	-0.25
CCC1=C[C@H]2CN3CCc4c([nH]c5ccccc45)[C@](C(=O)OC)(C2)[C@H]13 [Catharanthine]	-0.74
Cc1cc(C(C#N)c2ccc(Cl)cc2)c(Cl)cc1NC(=O)c1cc(I)cc(I)c1O (stereo not given) [Closantel]	1.19
CCN(C)C(=O)Oc1cccc([C@H](C)N(C)C)c1 [Rivastigmine Tartrate]	0
C[N+](C)(C)CCCCCCCCCC[N+](C)(C)C [Decamethonium Bromide]	-0.15
CC(C)(O)C(Cl)(Cl)Cl [Chlorobutanol]	0.13
CCN1CC2(OC(=O)c3ccccc3NC(C)=O)CCC(OC)C34C1C(CC23)C1(O)CC(OC)C2CC4C1(O)C2OC (stereo not given) [Lappaconitine]	-0.33
COc1cc2c(cc1OC)C1CC(=O)C(CC(C)C)CN1CC2 (stereo not given) [Tetrabenazine (Xenazine)]	0.75
C[N+]1(C)[C@@H]2C[C@@H](OC(=O)[C@H](CO)c3ccccc3)C[C@H]1[C@@H]1O[C@@H]12 [Methscopolamine]	-0.56
O=[N+]([O-])C(Br)(CO)CO [Bronopol]	-0.89
N#Cc1nn(-c2c(Cl)cc(C(F)(F)F)cc2Cl)c(N)c1[S+]([O-])C(F)(F)F (stereo not given) [Fipronil]	-0.79
N[C@@H]1C[C@H]1c1ccccc1 [Tranylcypromine (2-PCPA) HCl]	-0.94
C#C[C@]1(O)C=C[C@H]2[C@@H]3CCC4=CC(=O)CC[C@@H]4[C@H]3CC[C@@]21CC [Gestodene]	0.29
CN(C)C(=O)Oc1ccc[n+](C)c1 [Pyridostigmine Bromide]	-0.35
CC(C)=CCOc1c2occc2cc2ccc(=O)oc12 [Imperatorin]	0
NCCc1c[nH]c2ccc(O)cc12 [Serotonin HCl]	-1.09
CC[N+](C)(CC)CCOC(=O)C(O)(c1ccccc1)c1ccccc1 [Methylbenactyzine Bromide]	-0.89

SMILES	z-score of subpopulation abundance
CN(C)[C@@H]1C(=O)C(C(N)=O)=C(O)[C@@]2(O)C(=O)C3=C(O)c4c(O)cccc4[C@@](C)(O)[C@H]3[C@H](O)[C@@H]12 [Oxytetracycline (Terramycin)]	-0.04
CC1(C)SC2C(N)C(=O)N2C1C(=O)O (stereo not given) [6-Aminopenicillanic acid]	0.56
C=C[C@H]1CN2CC[C@H]1C[C@H]2[C@H](O)c1ccnc2ccccc12 [Cinchonidine]	-0.08
CN1[C@@H]2C[C@@H](OC(=O)[C@H](CO)c3ccccc3)C[C@H]1[C@@H]1O[C@@H]12 [Scopolamine HBr]	-0.51
C=CCN1C[C@H](C(=O)N(CCCN(C)C)C(=O)NCC)C[C@@H]2c3cccc4[nH]cc(c34)C[C@H]21 [Cabergoline]	-0.31
C[CH2][Hg][S]c1ccccc1C(=O)[O-].[Na+] [Thimerosal]	13.9
O=c1cccc2n1C[C@@H]1CNC[C@H]2C1 [Cytisine]	-0.02
CN1[C@@H]2CC[C@H]1C[C@@H](OC(=O)[C@H](CO)c1ccccc1)C2 [Hyoscyamine]	-0.17
Nc1nc(N)nc(NC2CC2)n1 [Cyromazine]	0.84
O=C(O[C@H]1C[N+]2(CCCOc3ccccc3)CCC1CC2)C(O)(c1cccs1)c1cccs1 [Aclidinium Bromide]	-0.14
CN1[C@@H]2CC[C@H]1C[C@@H](OC(=O)C(CO)c1ccccc1)C2 (stereo not given in full) [Atropine sulfate monohydrate]	-0.12
CC(C)N(CCC(C(N)=O)(c1ccccc1)c1ccccn1)C(C)C (stereo not given) [Disopyramide]	1.31
C=CC[C@]1(O)CC[C@H]2[C@@H]3CCC4=CC(=O)CCC4=C3C=C[C@@]21C [Altrenogest]	0.15
CC(NC(C)(C)C)C(=O)c1cccc(Cl)c1 (stereo not given) [Amfebutamone (Bupropion) HCl]	-0.59
CCN(C)C(=O)Oc1cccc([C@H](C)N(C)C)c1 [Rivastigmine]	-0.54
Oc1cc(Cl)ccc1Oc1ccc(Cl)cc1Cl [Triclosan]	-2.25
CNC1CC(N)C(O)C(OC2OC(CO)C(O)C3OC4(OC(C(N)CO)C(O)C(O)C4O)OC23)C1O (stereo not given) [Hygromycin B]	-0.12
CCCN1C[C@H](CSC)C[C@@H]2c3cccc4[nH]cc(c34)C[C@H]21 [Pergolide Mesylate]	-0.22
Nc1ccncc1 [4-Aminopyridine]	0.74
C[C@H]1O[C@H](O[C@H]2[C@H](O)[C@@H](O)[C@@H](O)[C@H](O)[C@@H]2O)[C@@H](N)C[C@@H]1NC(=N)C(=O)O [Kasugamycin hydrochloride]	0.45
